Compounds with a hit are over-represented: about 3.6% of the library has one in this group of screens.
BJeLR viability: BJeLR cell viability loss; AID 1554; inhibition, % (no concentration beside the values); actives 0.17% (n = 300,000); BJeLR (HRASV12) viability, CellTiter-Glo ATP luminescence, 48 h; in the data active = inhibition above about 50%; inconclusive = no clear call, values can overlap the other calls
BoNT F protease: BoNT F light chain protease inhibition | Multiplex microsphere protease cleavage assay, flow cytometry | inhibition, % at 10 µM | actives 0.22% (n = 360,000) | AID 588497; in the data active = inhibition above about 35%, passing the limit was not always enough; inconclusive = no clear call, values can overlap the other calls; note: plate controls were buffer without enzyme for full effect and enzyme alone for no effect
BoNT A protease: inhibitors of Botulinum neurotoxin A light chain protease; actives 0.17% (n = 360,000); multiplex microsphere protease substrate cleavage, flow cytometry; inhibition, % at 10 µM; note: plate controls were buffer without enzyme for full effect and enzyme alone for no effect
Anthrax LF prot: blocks Bacillus anthracis lethal factor protease. multiplex microsphere protease cleavage assay, LF. AID 588501. inhibition, % at 10 µM. actives 0.12% (n = 360,000); note: plate controls were buffer without enzyme for full effect and enzyme alone for no effect
Target sequence (P15917 whole entry, looked up): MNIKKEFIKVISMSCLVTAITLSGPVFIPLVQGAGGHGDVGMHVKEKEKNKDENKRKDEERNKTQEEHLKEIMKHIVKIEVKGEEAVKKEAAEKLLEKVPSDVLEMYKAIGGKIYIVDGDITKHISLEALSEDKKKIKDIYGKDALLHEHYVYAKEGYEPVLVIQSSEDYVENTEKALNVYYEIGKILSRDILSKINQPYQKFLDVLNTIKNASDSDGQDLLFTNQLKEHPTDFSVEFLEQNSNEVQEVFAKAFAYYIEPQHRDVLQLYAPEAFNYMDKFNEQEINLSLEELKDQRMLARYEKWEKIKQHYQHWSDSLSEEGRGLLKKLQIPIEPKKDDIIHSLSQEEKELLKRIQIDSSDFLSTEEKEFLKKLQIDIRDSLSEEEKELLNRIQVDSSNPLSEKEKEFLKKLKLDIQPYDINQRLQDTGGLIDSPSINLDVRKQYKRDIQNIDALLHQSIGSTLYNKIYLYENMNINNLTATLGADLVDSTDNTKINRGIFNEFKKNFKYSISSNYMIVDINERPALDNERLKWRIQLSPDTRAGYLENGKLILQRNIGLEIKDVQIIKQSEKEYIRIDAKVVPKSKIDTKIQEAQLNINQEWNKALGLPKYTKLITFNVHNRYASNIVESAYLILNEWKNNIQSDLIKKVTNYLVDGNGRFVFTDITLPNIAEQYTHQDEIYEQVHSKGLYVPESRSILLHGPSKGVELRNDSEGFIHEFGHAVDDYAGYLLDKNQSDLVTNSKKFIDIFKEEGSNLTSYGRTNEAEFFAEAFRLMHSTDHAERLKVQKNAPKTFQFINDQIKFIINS
SARS 3CLpro inh: SARS-CoV 3CLpro protease inhibition; actives 0.14% (n = 290,000); inhibition, % at 6 µM; recombinant SARS-CoV 3CLpro, quenched FRET peptide cleavage; P0C6X7; in the data active = inhibition above about 12%
Autofluor counter: counter-screen for toxin protease inhibitors: compound fluorescence. fluorescence intensity (test concentration not listed). compound autofluorescence counterscreen, microsphere flow cytometry; hits give high values. actives 3.1% (n = 360,000); in the data active = fluorescence intensity above about 16000; inconclusive = no clear call, values can overlap the other calls
Numbers without * were called inactive; ? = inconclusive; nt = no result given. Cut-off read from the data, not from the text of the source, unless noted: active = inhibition above about 30%; inconclusive = no clear call, values can overlap the other calls; inactive = below that.

SMILES	BJeLR viability	BoNT F protease	BoNT A protease	Anthrax LF prot	SARS 3CLpro inh	Autofluor counter
CCn1c(O)c(C=Nc2ccc(N3CCOCC3)c(Br)c2)c(=O)n(CC)c1=S	5	15	18	20	2	19239*
C[C@@H](C(=O)N=c1sc2ccccc2n1C)N1C(=O)C2CC=CCC2C1=O (stereo not given in full)	nt	-2	0	2	nt	4278
COc1cc(NCCCNC(C)C)c2nccc(C)c2c1	nt	-51	3	-18	nt	3432
COc1ccc(NC(=O)CN2CCC(NC(=O)C3CCCCC3)CC2)cc1	-2	-2	0	-1	-1	23189*
COc1cccc(N2CCN(C(=O)c3ccc(-c4ccccc4)cc3)CC2)c1	0	-6	-1	-1	8	6120
CCCN(CCC)C(=O)c1ccccc1C(=O)N(CCC)CCC	-4	-15	-2	-7	0	3866
Cc1cc(NN)nc(NS(=O)(=O)c2ccc(Cl)cc2)n1	-9	3	0	-4	4	4034
CC(=NCCN1CCCCC1)c1c(O)n(-c2ccc(Cl)cc2)c(=O)[nH]c1=O	-6	-5	-5	-4	-2	24548*
c1ccc(C(c2ccccc2)N2CCN(Cc3nnnn3C3CCCC3)CC2)cc1	5	-11	0	0	6	2789
Cc1ccc(NC(=O)N(Cc2cccnc2)Cc2ccco2)cc1C	10	-4	-3	-7	-4	23168*
CCCc1ccc(NS(=O)(=O)c2c(C)oc(C)c2C(=O)OC)cc1	-12	?	-2	-4	7	4322
CON/C=C(\C=Nc1ccc(Cl)cc1)c1ncc(C(F)(F)F)cc1Cl	-6	-1	0	-4	8	23332*
O=C(c1ccccc1F)c1cn(CC(=O)N2CCCCC2)c2ccccc12	2	-15	-10	-2	1	24432*
Cc1ccccc1C(=O)NCCc1nnc(SCC(=O)Nc2nc(-c3ccccc3)cs2)n1C	0	-2	?	-4	-3	20936*
C=CCn1c(O)c(C(C)=NCCN2CCOCC2)c(=O)[nH]c1=O	5	3	3	5	-6	21797*
COc1ccccc1/C=C/C=C1N=C(/C=C/c2ccc(Cl)cc2)OC/1=O	-10	7	8	5	3	10751
COc1cc(Cl)ccc1OCc1cc(C(=O)NC(C)Cc2cccnc2)no1 (stereo not given)	-13	nt	nt	nt	3	nt
Cc1cc2cc(C)c3nnc(SCc4ccccn4)n3c2cc1C	-6	-1	0	-3	-2	2520
C=CCN1CC2(c3ccccc3)CN(CC=C)CC(c3ccccc3)(C1)C2=O	-6	1	0	1	1	2215
C=CCC(C(=O)OC)(C(=O)OC)c1ccc([N+](=O)[O-])cn1	2	-2	?	2	2	22956*
O=c1c2c3nc4ccccc4nc3n(/N=C/c3ccccn3)c2ncn1-c1ccccc1	6	?	-7	-2	-1	3273
C#CCOCCOCCOCCNc1nc(N2CCN(C(=O)[C@H](CCCN=C(N)N)n3cc(C(N)[C@@H](C)CC)nn3)CC2)nc(N2CCN(C(=O)[C@H](CCCCN)n3cc([C@@H](N)CC(N)=O)nn3)CC2)n1 (stereo not given in full)	nt	-19	0	9	nt	3109
Cc1ccccc1-c1nc(CN2CCC(C(=O)NCCCN3CC(C)CC(C)C3)CC2)c(C)o1 (stereo not given)	2	0	0	-2	-1	22754*
COc1cc(S(=O)(=O)NC2CCCC2)ccc1F	-7	-2	-1	0	-2	16811*
COc1cc(C2C(C#N)=C(N)Oc3c2ccc2ccccc32)ccc1OCC(=O)Nc1ccccc1C (stereo not given)	5	0	?	-1	11	22354*
SMILES	BJeLR viability	BoNT F protease	BoNT A protease	Anthrax LF prot	SARS 3CLpro inh	Autofluor counter
CC(C)c1ccccc1OCC(=O)Nc1ccc2[nH]ncc2c1	8	?	-2	-6	-9	4729
Cc1cc2c3c(c1)C1(C(=O)N3C(C)(C)CC2C)C(C#N)=C(N)Oc2n[nH]c(C)c21 (stereo not given)	-14	1	?	2	-2	21117*
Cc1c(C(=O)N2CCOCC2)oc2c1C(=O)CC(C)(C)C2	-2	-5	0	3	1	8234
Nc1cc(Br)c(N)c(Br)c1	11	-9	-2	-2	-1	24247*
CCCSc1nc(SCC(=O)NCc2ccccc2)c2c3c(sc2n1)COC(C)(CC)C3 (stereo not given)	-3	?	?	?	5	?
CN(Cc1ccccc1Cl)C(=O)CCNC(=O)c1ccco1	nt	-59	-53	-10	nt	12331
O=C(COC(=O)[C@H](Cc1ccccc1)NS(=O)(=O)c1ccccc1F)NC1CCCCC1	0	12	7	-22	1	18375*
CCOc1ccccc1C(=O)Nc1ccccc1C(N)=O	-1	2	?	-4	-3	23043*
CCOC(=O)c1c(C)[nH]c(C(=O)COC(=O)C2(C)CC2(Cl)Cl)c1C (stereo not given)	4	-1	0	-1	-5	23186*
CCOC(=O)c1c(C)[nH]c(C(=O)OCC(=O)Nc2cc(C)ccc2OC)c1C	-4	1	0	-2	2	3146
Cc1c(C(=O)Nc2ccc(S(=O)(=O)Nc3ncccn3)cc2)oc2ccc(Cl)cc12	-2	1	1	1	2	5509
CCOC(=O)c1ccccc1NC(=O)c1cccs1	nt	-5	-2	-6	4	17478*
CN(C(=O)Nc1ccc(Cl)cc1)c1c2c(nn1C)CCCC2	23	-6	?	-3	-4	23809*
COC(=O)c1cc(S(=O)(=O)NCC2CCN(CCc3ccc(OC)cc3)CC2)c[nH]1	8	2	-1	-2	-1	5952
COc1cc(Cl)c([C@@H]2C[C@H]3CN(c4ccccc4)C(=O)[C@]34CCCN24)cc1OC	-2	1	0	1	0	3118
O=C(Nc1cccc(S(=O)(=O)NC2=NCCC2)c1)c1cc(Cl)ccc1[N+](=O)[O-]	3	nt	nt	nt	nt	nt
CC1(C(=O)NC2CCCCCCC2)CCC(=O)N1Cc1cccs1 (stereo not given)	-13	2	0	-2	3	16346*
COc1cccc(-c2nn3c(-c4cccc(C)c4)nnc3s2)c1	6	-7	-4	-4	7	17527*
Cc1cc(NCCCn2ccnc2)n2nc(-c3ccc(Cl)cc3)cc2n1	3	8	-1	2	-6	7137
Cc1cc(C)n(CCCN2C(=O)c3cccc4cccc(c34)C2=O)n1	-1	0	0	0	-4	2594
COc1cc(C2Nc3ccc4ncccc4c3C3=C2C(=O)CCC3)cc(OC)c1O (stereo not given)	22	-11	0	-1	4	2600
COc1ccc(N2CCN(CC(=O)Nc3c(C)cc(C)cc3C)CC2)cc1	-5	-2	-2	3	1	17139*
